Pin1 inh: blocks the human prolyl isomerase Pin1. Pin1 FP peptide displacement, HiFluor488, 10 min. Potency, µM (highest dose often 115 µM), inactives show top-dose activity, negative = inhibition, actives largely listed as inhibitors. hit rate 0.009% among 390,000; active = well fitted inhibition curve with a large enough effect in the polarisation, with a control signal flat, not every such curve was filed as active; inconclusive = small, poorly fitted or top-dose-only effect, or effect the other way, or a change in a side signal; inactive = no such curve, though single readings can be large or run the other way; the % refers to the polarisation; also: % is scaled to controls: 0 for no effect and ±100 for the full control effect
A549 tox-1: kills or reduces viability of A549 cells in Nrf2 counter-screen. hit rate 0.16% among 390,000. AID 504648. A549 ARE-Fluc cells, CellTiter-Fluor viability, 18-24 h. Potency, µM (series often up to 46 µM), for inactives: at the top dose activity change, negative = cytotoxicity, most hits filed as inhibitors; also: % is scaled to controls: 0 for no effect and ±100 for the full control effect
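A549 ARE-Fluc cells in 5% FBS OPTI-MEM, 5000 cells/well, rested 2 h then exposed to compounds in concentration-response for 18-24 h at 37 °C. Viability by CellTiter-Fluor fluorescence (Ex 405/Em 525) after 30 min; luciferase luminescence (BugLite, 15 min, RT) read afterwards.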
Nrf2 activator: Nrf2 pathway activation; AREc32 ARE-luciferase reporter (MCF7-derived line), luminescence, 24 h; hit rate 0.31% among 410,000; Potency, µM (top dose mostly 46.1 µM), for inactives: at the highest dose activation, hits mostly activators; AID 624171; also: % of control where 0% means no effect; nearly all actives have a fitted effect of over 65% in size
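ARE-driven firefly luciferase activity in AREc32 cells measured after a 24 hr compound exposure at 37 deg C, using Steady-Glo reagent and a 30 min room-temperature hold.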
Nrf2 inh: inhibitors of Nrf2 signaling | A549 ARE-Fluc reporter, luciferase luminescence, 18-24 h | Potency, µM (top dose mostly 46 µM), inactives show at the highest dose activity change, negative = inhibition, actives largely listed as inhibitors | hit rate 2.1% among 360,000 | AID 504444; also: % is scaled to controls: 0 for no effect and ±100 for the full control effect; nearly all actives have a fitted effect of over 60% in size
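A549 ARE_Fluc cells, 5000/well, 5% FBS OPTI-MEM; compounds in dose-response, 18-24 h at 37 °C/5% CO2; CellTiter-Fluor viability read (Ex 405/Em 525), then BugLite luciferase luminescence = Nrf2 activity.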
FLuc counter 3: counter-screen for Nrf2 inhibitors: firefly luciferase enzyme inhibition; shares compounds with Nrf2 inh; purified firefly luciferase, luminescence inhibition; Potency, µM (doses to about 57.5 µM), without a hit: at the highest dose activity change, negative = inhibition, hits mostly inhibitors; hit rate 4% among 1,400; AID 720522; also: % is scaled to controls: 0 for no effect and ±100 for the full control effect; nearly all actives have a fitted effect of over 65% in size
Target sequence (P08659 whole entry, looked up): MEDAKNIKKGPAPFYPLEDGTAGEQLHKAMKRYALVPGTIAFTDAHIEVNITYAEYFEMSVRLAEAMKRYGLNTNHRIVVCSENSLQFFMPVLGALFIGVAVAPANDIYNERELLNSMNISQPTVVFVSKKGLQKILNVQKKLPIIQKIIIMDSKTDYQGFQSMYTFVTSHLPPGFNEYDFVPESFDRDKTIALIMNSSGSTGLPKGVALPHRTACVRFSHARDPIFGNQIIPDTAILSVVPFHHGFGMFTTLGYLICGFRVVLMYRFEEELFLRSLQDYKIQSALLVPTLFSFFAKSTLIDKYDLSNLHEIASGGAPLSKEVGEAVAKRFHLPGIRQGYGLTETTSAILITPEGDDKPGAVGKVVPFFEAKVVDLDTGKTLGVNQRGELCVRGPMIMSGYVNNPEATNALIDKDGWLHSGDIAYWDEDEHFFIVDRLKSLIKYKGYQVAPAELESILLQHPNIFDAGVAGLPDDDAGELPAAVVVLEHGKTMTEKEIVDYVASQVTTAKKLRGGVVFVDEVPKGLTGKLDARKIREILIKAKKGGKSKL
A549 tox-2: toxic to A549 ARE-Fluc cells in Nrf2 counterscreen | shares compounds with Nrf2 inh | A549 ARE-Fluc cells, cytotoxicity counterscreen | Potency, µM (titrated, usually from 46.1 µM), for inactives: at the top dose activity change, negative = cytotoxicity, usual class: inhibitors | hit rate 2% among 1,400;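 also: cells exposed to compounds for 18 to 24 hours; % is scaled to controls: 0 for no effect and ±100 for the full control effect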
ARE-Fluc inh: reduces Nrf2 ARE reporter signal in A549 cells | shares compounds with Nrf2 inh | A549 ARE-firefly luciferase reporter, luminescence | Potency, µM (top dose mostly 46.1 µM), without a hit: top-dose activity change, negative = inhibition, hits mostly inhibitors | hit rate 74% among 1,400; also: % is scaled to controls: 0 for no effect and ±100 for the full control effect; nearly all actives have a fitted effect of over 65% in size
Active calls of the source: *; ? = inconclusive; . = no result given; [ ] = remark or other dose. This is a sample that favours compounds with a hit; in the whole collection about 2.2% have one here. Unless noted, calls follow the shape of the dose curve; as a rule, active = well fitted curve in the direction sought with a large enough effect; inconclusive = small, poorly fitted or top-dose-only effect, or another doubt; inactive = no such curve, though single readings can be large; an effect the other way counts as inactive or inconclusive. Potency is read from the fitted curve at half-maximal effect.

SMILES | Pin1 inh | A549 tox-1 | Nrf2 activator | Nrf2 inh | FLuc counter 3 | A549 tox-2 | ARE-Fluc inh
O=C(NCCSc1c(-c2ccc(Br)cc2)[nH]c2ccccc12)c1ccc(S(=O)(=O)N2CCOCC2)cc1 | 24% | -7% | 4% | -10%[9.27 µM] | . | . | .
COc1ccc(CNC(=O)c2ccc3c(c2)CCN3S(=O)(=O)c2ccc(Cl)cc2)cc1 | 28% | 6% | 4% | ? | . | . | .
CC(C)(C)OC(=O)NCCCCCNC(=O)c1nc[nH]c1C(=O)N1CCN(C(=O)OC(C)(C)C)CC1 | 2% | -8% | -1% | -17% | . | . | .
CCN(CC)S(=O)(=O)c1ccc(NC(=O)c2c(C)oc3ncnc(N4CCOCC4)c23)cc1 | 1% | -6% | 0% | 1% | . | . | .
O=[N+]([O-])c1cc(Cl)cc2c1nc(NCCO)c1ccccc12 | ? | ? | 8.9µM* | 1.3µM* | -1% | ? | 0.73µM*
O=C(NCc1nnc(SCC(=O)N2CCCc3ccccc32)n1-c1ccccc1)c1cccc2ccccc12 | 3% | -11% | 0% | 2.6µM* | -1% | -18% | 10µM*
CCOC(=O)c1ccc(NC2SC(=O)N(Cc3cccc(C(=O)O)c3)C2=O)cc1 (stereo not drawn) | 2% | 4% | 4% | 11% | . | . | .
CCCN1CNc2c(c(=O)[nH]c(=S)n2CCc2ccsc2)C1 | 1% | 24% | . | 3% | . | . | .
CC1CC2C(C(O)CC3(C)C2CCC3(O)C(=O)CO)C2(C)C=CC(=O)C=C12 (stereo not drawn) | -6% | -5% | 0% | 0.046µM* | -1% | -14% | 0.041µM*
COc1ccccc1-c1noc(CCC(=O)N2CCN(c3cc(C)ccc3C)CC2)n1 | 13% | ? | 4% | 4.6µM* | 3% | 0% | -25%
CC(=O)NC(CCS(C)(=O)=O)C(=O)Nc1cc(Cl)ccc1Cl (stereo not drawn) | -2% | 1% | -1% | 0% | . | . | .
Nc1ccc(-c2cc3ccccc3oc2=O)cc1 | -1% | -1% | -2% | 1.3µM* | 8.5µM* | -1% | 1.5µM*
Cc1ccc2c(c1)nnn2C1CCN(S(=O)(=O)c2ccc(C(=O)O)cc2)CC1 | 9% | -1% | 0% | 15% | . | . | .
CC(=O)c1c(C)[nH]c(C(=O)OCc2c(F)cccc2Cl)c1C | -5% | -12% | 0% | 5.2µM* | -1% | 3% | 15µM*
Cc1sc(NC(=O)Cc2ccc3c(c2)OCO3)nc1-c1ccc2c(c1)CCN2C(=O)c1ccc(F)cc1 | 6% | 0% | -1% | 5.2µM* | -8% | 8% | 2.6µM*
Cc1ccc(S(=O)(=O)N2C[C@@H]3CCCC[C@@H]3[C@@H](C)[C@H]2c2cn(Cc3ccccc3)c3ncccc23)cc1 | 0% | -11% | 0% | 5.2µM* | 3% | -13% | 5.2µM*
CC(C)(C)OC(=O)NCC(=O)NNC(=O)c1nc2ccccc2[nH]1 | . | 7% | . | -5% | . | . | .
CCOC(=O)c1ccc(Nc2nc3nonc3nc2Nc2cccc(C)c2C)cc1 | ? | ? | 0% | 2.3µM* | 15µM* | ? | 5.8µM*
CC(C)(C)OC(=O)NCCCNc1ncnc2ccc(-c3ccc4c(c3)OCO4)cc12 | ? | -5% | . | -4% | . | . | .
Cn1cccc1C(=O)NC(=O)COC(=O)CNC(=O)c1ccc(Cl)cc1Cl | -1% | 2% | -1% | 2.6µM* | ? | 3% | 7.3µM*
O=C(NCc1ccccc1)c1c2c(nc3ccccc13)C(=O)N(C1CCCCC1)C2 | -4% | -7% | 0% | 0% | . | . | .
Nc1cc[n+](CC(=O)c2ccc3c(c2)OCCO3)cc1 | -7% | ? | -1% | 2.1µM* | -4% | ? | 5.8µM*

Screens deposited in PubChem BioAssay by National Center for Advancing Translational Sciences (NCATS).
